The record followed here is PubChem BioAssay (EPA / NIEHS).

Structures are written as SMILES. Inconclusive results are not listed. Where a structure was tested more than once in an assay, its records may differ in their call. Calls of active or inactive are those of the source. Rule for the calls: active = hit-call score of the fitted dose curve at least 0.9, where 1 is the maximum; inconclusive = response in the unintended direction; inactive = score below 0.9. Peptide text beside a SMILES is read from it.

Chain of Estrogen receptor (Homo sapiens) (P03372 whole entry, looked up): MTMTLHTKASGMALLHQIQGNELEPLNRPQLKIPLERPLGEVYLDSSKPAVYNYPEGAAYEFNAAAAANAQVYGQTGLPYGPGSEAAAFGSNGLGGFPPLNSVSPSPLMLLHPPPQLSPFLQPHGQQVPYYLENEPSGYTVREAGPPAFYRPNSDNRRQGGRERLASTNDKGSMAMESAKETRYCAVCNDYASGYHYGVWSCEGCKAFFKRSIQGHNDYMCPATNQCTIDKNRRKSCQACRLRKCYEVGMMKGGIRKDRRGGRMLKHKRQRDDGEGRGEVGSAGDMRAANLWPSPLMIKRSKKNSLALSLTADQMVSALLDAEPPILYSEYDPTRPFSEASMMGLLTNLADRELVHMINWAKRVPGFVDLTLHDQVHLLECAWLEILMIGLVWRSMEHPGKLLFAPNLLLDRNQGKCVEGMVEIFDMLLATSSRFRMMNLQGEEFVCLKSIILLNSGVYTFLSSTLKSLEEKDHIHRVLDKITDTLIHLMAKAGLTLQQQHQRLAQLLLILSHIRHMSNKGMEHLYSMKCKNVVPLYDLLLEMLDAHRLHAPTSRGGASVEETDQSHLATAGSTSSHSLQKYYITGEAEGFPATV

One assay deals with Estrogen receptor (Homo sapiens) (UniProt P03372). Put plainly: NVS_NR_hER: NovaScreen (NVS) Nuclear Receptor Binding Assay for human Estrogen Receptor (ER) (AID 2283348). The method, boiled down:
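Cell-free radioligand binding with protein extracted from MCF7 cells; scintillation counting 18 hours after dosing. Loss of signal versus DMSO baseline read as displacement; primary single-concentration screen at 25 uM in duplicate, actives retested in concentration series.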
Consider `COc1ccc(-c2coc3cc(O)cc(O)c3c2=O)cc1`, for which the concentration at half-maximal activity (AC50) was 0.642 µM (active).
Same read-out and setting: to `C=C1C[C@H]2[C@@H]3C=C(C)C4=CC(=O)CC[C@]4(C)[C@H]3CC[C@]2(C)[C@@]1(OC(C)=O)C(C)=O` belongs 0.0185 µM (active).
Turning to `CCCCCCCCCCCC(=O)N(C)CC(=O)O`, the outcome was inactive.
`CC(=O)OCc1ccccc1`: the outcome was inactive.
For `CCCCCCCOC(=O)c1ccc(O)cc1`, the AC50 was 3.5 µM (active).
`O=C(Nc1ccccc1)c1cc(Cl)ccc1O`: the compound was classed as inactive.
With `O=C(OCc1ccccc1)c1ccc(O)cc1`, the AC50 was 0.212 µM (active).
Take `O=S(=O)(O)c1ccc(Nc2nc(Nc3ccc(C=Cc4ccc(Nc5nc(Nc6ccc(S(=O)(=O)O)cc6)nc(N(CCO)CCO)n5)cc4S(=O)(=O)O)c(S(=O)(=O)O)c3)nc(N(CCO)CCO)n2)cc1`: the call was inactive.
Still for that read-out and setting: in the case of `c1ccc(Nc2cccc3ccccc23)cc1` it was “inactive”.
On the same count and under the same terms, in the case of `Oc1ccccc1Cc1ccccc1O` it was “inactive”; in that of `C[Si](C)(C)N[Si](C)(C)C`, “inactive”.
With `CN(C)Cc1cc(CN(C)C)c(O)c(CN(C)C)c1`, the compound was classed as inactive.
Turning to `CCCCC/C=C\C/C=C\CCCCCCCC(=O)O`, the AC50 was 25 µM (active).
In the case of `Cc1cc(C)n(CO)n1`, the compound was classed as inactive.
For `N#Cc1ccc(C2CCCc3cncn32)cc1` (stereo not drawn), the AC50 is 4.33 µM (active).
For the compound `C=CC(=O)OCCCCCCOC(=O)C=C`, the compound was called inactive.
Take `COC(OC)(C(=O)c1ccccc1)c1ccccc1`: the AC50 is 25 µM (active) and the outcome was inactive.
On to `CCCCCCCCCC[N+](C)(CCCCCCCCCC)CCC[Si](OC)(OC)OC`, for which the outcome was inactive.
Take `Nc1ccc(O)c([N+](=O)[O-])c1`: the compound was classed as inactive.
With `O=c1c(O)c(-c2ccc(O)cc2O)oc2cc(O)cc(O)c12`, the AC50 was 4.3 µM (active).
On to `CC(C)c1ccc(O)c(C(C)C)c1`, for which the result was inactive.
Turning to `CC(C)=CCCC(C)=CC#N`, the call was inactive.
As for `CC(CCC(=O)O)(c1ccc(O)cc1)c1ccc(O)cc1`, the half-maximal activity concentration (AC50) is 4.34 µM (active).
For the compound `CO[Si](C)(C)OC`, the compound was classed as inactive.
Regarding `CCCCCCCCCCCCc1ccc(O)cc1`, the AC50 was 11 µM (active).
`CCCCOC(=O)CCC(C)=O`: the compound was classed as inactive.
In the case of `Oc1ccc(-c2ccccc2)c(Cl)c1`, the compound was classed as inactive.
For `Oc1ccc(/C=C/c2cc(O)cc(O)c2)cc1`, the concentration at half-maximal activity (AC50) is 2.52 µM (active) and the result was inactive.
With `CC(C)(c1ccccc1)c1ccc(Nc2ccc(C(C)(C)c3ccccc3)cc2)cc1`, the outcome was inactive.
The same measure, in the same setting: in the case of `CCCCCCCCCCCCCCCCCCOS(=O)(=O)O` it was “inactive”.
On the same count and under the same terms, in the case of `N=C1C=CC(=C(c2ccc(N)cc2)c2ccc(N)cc2)C=C1` it was “inactive”; in that of `N#Cc1ccc(C(c2ccc(C#N)cc2)n2cncn2)cc1`, “inactive”; in that of `C=CC(=O)OCC(C)OCC(C)OCC(C)OC(=O)C=C` (stereo not drawn), “inactive”.

Another assay shares this target. Put plainly: OT_ER_ERaERa_1440: Odyssey Thera (OT) 24-hour HEK293T Protein-Complementation Assay for Estrogen Receptor-alpha/-alpha Homodimer (AID 2283349).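 Note: hits raise fluorescence above DMSO for agonists and antagonists alike.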 The method, boiled down:
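Readout is the rise in mean fluorescence from reporter fragment complementation when ERα LBD (aa 310-547) units dimerize in HEK293T cells. Measured 24 h after dosing and analysed as increase over DMSO control.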
With `COc1ccc(-c2coc3cc(O)cc(O)c3c2=O)cc1`, the half-maximal activity concentration (AC50) was 13.7 µM (active).
As to `COC(=O)[C@H](Cc1ccccc1)NC(=O)[C@@H](N)CC(=O)O` (H-Asp-Phe-OMe), the call was inactive.
As for `C=C1C[C@H]2[C@@H]3C=C(C)C4=CC(=O)CC[C@]4(C)[C@H]3CC[C@]2(C)[C@@]1(OC(C)=O)C(C)=O`, the result was inactive.
The same measure, in the same setting: to `CCCCCCCCCCCC(=O)N(C)CC(=O)O` belongs “inactive”; to `CC(=O)OCc1ccccc1`, “inactive”.
As for `CCCCCCCOC(=O)c1ccc(O)cc1`, the concentration at half-maximal activity (AC50) was 12.3 µM (active).
For `O=C(Nc1ccccc1)c1cc(Cl)ccc1O`, the compound was called inactive.
Regarding `CC(C)(C)N`, the compound was classed as inactive.
In the case of `O=C(OCc1ccccc1)c1ccc(O)cc1`, the AC50 was 37.3 µM (active).
The same measure, in the same setting: in the case of `c1ccc(Nc2cccc3ccccc23)cc1` it was 63.1 µM (active).
Consider `Oc1ccccc1Cc1ccccc1O`, for which the call was inactive.
Regarding `C[Si](C)(C)N[Si](C)(C)C`, the call was inactive.
Still for that read-out and setting: in the case of `O=C(O)CC(C(=O)O)S(=O)(=O)O` (stereo not drawn) it was “inactive”; in that of `CC(=O)/C=C/C1C(C)=CCCC1(C)C` (stereo not drawn), “inactive”; in that of `Fc1ccc(Br)cc1`, “inactive”.
For `CN(C)Cc1cc(CN(C)C)c(O)c(CN(C)C)c1`, the outcome was inactive.
Still for that read-out and setting: to `CCCCC/C=C\C/C=C\CCCCCCCC(=O)O` belongs “inactive”; to `Cc1cc(C)n(CO)n1`, “inactive”; to `N#Cc1ccc(C2CCCc3cncn32)cc1` (stereo not drawn), “inactive”.
Take `CC12CCC(CC1)C(C)(C)O2`: the call was inactive.
In the case of `CCCCCCCCCC[N+](C)(CCCCCCCCCC)CCC[Si](OC)(OC)OC`, the result was inactive.
Turning to `O=c1c(O)c(-c2ccc(O)cc2O)oc2cc(O)cc(O)c12`, the compound was called inactive.
The same measure, in the same setting: to `O=C(O)CCC(=O)O` belongs “inactive”; to `CC(C)c1ccc(O)c(C(C)C)c1`, “inactive”; to `CC(C)=CCCC(C)=CC#N`, “inactive”.
For `CC(CCC(=O)O)(c1ccc(O)cc1)c1ccc(O)cc1`, the AC50 is 55.5 µM (active).
With `CO[Si](C)(C)OC`, the compound was classed as inactive.
On to `Oc1ccc(-c2ccccc2)c(Cl)c1`, for which the call was inactive.
Regarding `CC(C)(c1ccccc1)c1ccc(Nc2ccc(C(C)(C)c3ccccc3)cc2)cc1`, the outcome was inactive.
In the case of `CCCCCCCCCCCCCCCCCCOS(=O)(=O)O`, the result was inactive.
With `N#Cc1ccc(C(c2ccc(C#N)cc2)n2cncn2)cc1`, the outcome was inactive.

For a further assay the target is unchanged. Put plainly: OT_ER_ERaERa_0480: Odyssey Thera (OT) 8-hour HEK293T Protein-Complementation Assay for Estrogen Receptor-alpha/-alpha Homodimer (AID 2283351).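 Note: rise in fluorescence from reassembled reporter fragments on ERα LBD homodimer in nucleus or whole cell.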 The method, boiled down: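 Binding reporter in which dimerisation of ERα LBD (aa 310-547) fusions reconstitutes a fluorescent reporter in HEK293T cells. Compounds incubated 8 h; mean fluorescence intensity increase versus DMSO scored.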
Turning to `COc1ccc(-c2coc3cc(O)cc(O)c3c2=O)cc1`, the half-maximal activity concentration (AC50) was 12.3 µM (active).
`COC(=O)[C@H](Cc1ccccc1)NC(=O)[C@@H](N)CC(=O)O` (H-Asp-Phe-OMe): the call was inactive.
For `C=C1C[C@H]2[C@@H]3C=C(C)C4=CC(=O)CC[C@]4(C)[C@H]3CC[C@]2(C)[C@@]1(OC(C)=O)C(C)=O`, the outcome was inactive.
On the same count and under the same terms, to `CCCCCCCCCCCC(=O)N(C)CC(=O)O` belongs “inactive”; to `CC(=O)OCc1ccccc1`, “inactive”.
Take `CCCCCCCOC(=O)c1ccc(O)cc1`: the AC50 was 12.3 µM (active).
Regarding `O=C(Nc1ccccc1)c1cc(Cl)ccc1O`, the result was inactive.
On to `CC(C)(C)N`, for which the compound was classed as inactive.
On to `O=C(OCc1ccccc1)c1ccc(O)cc1`, for which the half-maximal activity concentration (AC50) is 18.9 µM (active).
Same read-out and setting: to `c1ccc(Nc2cccc3ccccc23)cc1` belongs 35.2 µM (active).
Regarding `Oc1ccccc1Cc1ccccc1O`, the compound was called inactive.
As to `C[Si](C)(C)N[Si](C)(C)C`, the call was inactive.
Regarding `O=C(O)CC(C(=O)O)S(=O)(=O)O` (stereo not drawn), the compound was classed as inactive.
Take `CC(=O)/C=C/C1C(C)=CCCC1(C)C` (stereo not drawn): the call was inactive.
Consider `Fc1ccc(Br)cc1`, for which the call was inactive.
Turning to `CN(C)Cc1cc(CN(C)C)c(O)c(CN(C)C)c1`, the result was inactive.
With `CCCCC/C=C\C/C=C\CCCCCCCC(=O)O`, the compound was classed as inactive.
On to `Cc1cc(C)n(CO)n1`, for which the outcome was inactive.
For `N#Cc1ccc(C2CCCc3cncn32)cc1` (stereo not drawn), the result was inactive.
As to `CC12CCC(CC1)C(C)(C)O2`, the outcome was inactive.
Take `CCCCCCCCCC[N+](C)(CCCCCCCCCC)CCC[Si](OC)(OC)OC`: the outcome was inactive.
Same read-out and setting: to `O=c1c(O)c(-c2ccc(O)cc2O)oc2cc(O)cc(O)c12` belongs “inactive”; to `O=C(O)CCC(=O)O`, “inactive”; to `CC(C)c1ccc(O)c(C(C)C)c1`, “inactive”.
As to `CC(C)=CCCC(C)=CC#N`, the call was inactive.
Take `CC(CCC(=O)O)(c1ccc(O)cc1)c1ccc(O)cc1`: the call was inactive.
As to `CO[Si](C)(C)OC`, the result was inactive.
For the compound `CCCCCCCCCCCCc1ccc(O)cc1`, the AC50 was 2.48 µM (active).
As for `Oc1ccc(-c2ccccc2)c(Cl)c1`, the AC50 is 12.2 µM (active).
On to `CC(C)(c1ccccc1)c1ccc(Nc2ccc(C(C)(C)c3ccccc3)cc2)cc1`, for which the result was inactive.
Still for that read-out and setting: to `CCCCCCCCCCCCCCCCCCOS(=O)(=O)O` belongs “inactive”; to `N#Cc1ccc(C(c2ccc(C#N)cc2)n2cncn2)cc1`, “inactive”.

As a reminder, the AC50 is the midpoint of the concentration-response curve, whichever way the signal moves.
